Reference: PubChem BioAssay (NCI)
Compounds without any hit were thinned out: in the full panel of roughly 83,000, 20% have a hit.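 How to read the values: 0–100, growth inhibition (40 = 60% inhibited); 0, no net growth; -100 to 0, cell death (-40 = 40% of starting cells died; -100 = all dead).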 A number with no mark means an inactive call. Active and inactive are the calls of the source. The calls were made as follows: active = growth percent below 10; inactive = the rest.

Legend:
Assay in all cases: NCI-60 one-dose screen, 48 h (100 = growth as untreated, 0 = no growth, -100 = all killed)
SK-MEL-2 melanoma = conditions: 10 µM unless noted
EKVX NSCLC = conditions: 10 µM unless noted
SN12C renal = conditions: 10 µM unless noted
TK-10 renal = conditions: 10 µM unless noted
ACHN renal = conditions: 10 µM unless noted
A498 renal = conditions: 10 µM unless noted
CCRF-CEM leukemia = conditions: 10 µM unless noted
MOLT-4 leukemia = conditions: 10 µM unless noted
SR leukemia = conditions: 10 µM unless noted
RPMI-8226 leukemia = conditions: 10 µM unless noted
OVCAR-8 ovarian = conditions: 10 µM unless noted
OVCAR-5 ovarian = conditions: 10 µM unless noted
SK-OV-3 ovarian = conditions: 10 µM unless noted
IGROV1 ovarian = conditions: 10 µM unless noted
OVCAR-3 ovarian = conditions: 10 µM unless noted
HS 578T breast = conditions: 10 µM unless noted
NCI/ADR-RES ovarian = conditions: 10 µM unless noted
CAKI-1 renal = conditions: 10 µM unless noted
OVCAR-4 ovarian = conditions: 10 µM
UO-31 renal = conditions: 10 µM unless noted

Row | Compound | growth (SK-MEL-2 melanoma) | growth (EKVX NSCLC) | growth (SN12C renal) | growth (TK-10 renal) | growth (ACHN renal) | growth (A498 renal) | growth (CCRF-CEM leukemia) | growth (MOLT-4 leukemia) | growth (SR leukemia) | growth (RPMI-8226 leukemia) | growth (OVCAR-8 ovarian) | growth (OVCAR-5 ovarian) | growth (SK-OV-3 ovarian) | growth (IGROV1 ovarian) | growth (OVCAR-3 ovarian) | growth (HS 578T breast) | growth (NCI/ADR-RES ovarian) | growth (CAKI-1 renal) | growth (OVCAR-4 ovarian) | growth (UO-31 renal)
1 | O=C1Nc2ccccc2/C1=C/C(=O)c1ccc(N2CCCC2)cc1 | 58.7% | 76.1% | 15.6% | 42.8% | 30.7% | 65.8% | 10.4% | 3.55% (active) | 15.2% | 15.8% | -12.7% (active) | 75.6% | 70.9% | 15.9% | -17.6% (active) | 12.3% | -23.8% (active) |  |  | 
2 | C=CC1=C(C)C2=NC1=CC1=NC(=CC3=C(C)C4=C(O)C(C(=O)O)C(=C5NC(=C2)C(C)C5CCC(=O)O)C4=N3)C(CC)=C1C (stereo not drawn) | 129% | 103% | 101% | 106% | 98.7% | 106% | 96.3% |  | 95.5% | 102% | 107% | 114% | 119% | 106% | 107% | 105% | 114% | 101% | 103% | 
3 | COc1ccc(NCc2cn(-c3ccc(C(=O)O)cc3)nc2-c2ccc(C(=O)O)cc2)cc1C(F)(F)F | 106% | 84.2% | 95.3% | 83% |  | 81.2% | -50.4% (active) |  | 131% | 88.4% | 103% | 93.3% |  | 99.7% | 105% | 83.2% | 105% | 86.3% | 93.3% | 
4 | COc1cc(OC)c(/C=C/C(=O)c2c(N)cc(OC)cc2OC)c(OC)c1 | 12.4% | 49.3% | 37% | 44.3% | 36.6% | -11.4% (active) | 12.3% | 35.8% | 29.2% | 13.5% | 19.9% | 29.7% | 5.56% (active) | 32.5% | -45.5% (active) |  | -16.2% (active) | 12.3% | 80.1% | 
5 | O=C(N[C@@H]1CCCc2ccccc21)[C@H](CCC(=O)N1CCN(C2CCCCC2)CC1)N1C(=O)[C@@H](N2C(=O)OC[C@@H]2c2ccccc2)[C@H]1/C=C/c1ccccc1 | 20.6% | 51.2% | 25.4% |  | 36.4% | 31.8% | 22.8% | -1.99% (active) | -25.1% (active) | -13.9% (active) | 54.4% | 93.5% | 70.6% | 49.3% | 32.5% | 48.1% | 33.3% | 37.9% | 36.8% | 
6 | C=C(C)[C@@H]1CC[C@]2(C(=O)NCCCCCCN(CCCN)CCCN)CC[C@]3(C)[C@H](CC[C@@H]4[C@@]5(C)CC[C@H](OCCCN)C(C)(C)[C@@H]5CC[C@]43C)[C@@H]12 | 122% [100 µM] | 141% [100 µM] | 81.9% [100 µM] | 119% [100 µM] | 75.6% [100 µM] | 130% [100 µM] | 11.8% [100 µM] | 10.1% [100 µM] | 18.4% [100 µM] | 29.3% [100 µM] | -28.3% [100 µM] (active) | 90.5% [100 µM] | 97.9% [100 µM] | 27.3% [100 µM] | 71.8% [100 µM] | 94.9% [100 µM] | 86.3% [100 µM] | 94.5% [100 µM] |  | 
7 | CC(C)CCSC1=CC(=O)c2ccccc2C1=O | 83.1% | 81% | 90.2% | 103% | 11.2% | 98.4% | 0.242% (active) | 16% | 6.01% (active) | -62.3% (active) | 56.4% | 112% | 104% | -35.3% (active) | -57.5% (active) | 74% | 76.3% | 21.1% | -50.6% (active) | 
8 | O=C(Nc1cccc(F)c1)c1cc(=O)[nH]c2cc(Br)ccc12 | 41.2% | 63% | 60% | 69.8% | 57% | 30.8% | 58.8% | 45.8% | 21.8% |  | 71.8% | 63.3% | 51.8% | 40.5% | 23.5% | 52.4% | 53.2% | 33.8% | 70.6% | 
9 | Cn1cc(-c2noc(-c3cn(C)c4ncc(Br)cc34)n2)c2cc(Cl)ccc21 | 82.4% | 62.7% | 50.5% | 64.7% |  | 84.8% |  | 67.7% | 44.3% | 87.6% | 99.7% | 70.5% | 62.8% | 54.2% | 44.2% | 65.8% | 58.5% | 50.8% | -25.7% (active) | 
10 | N#C/C(C(=O)c1ccccc1)=C1/C(=O)Nc2ccccc21 | 106% | 99.4% | 93.1% | 118% | 98% | 89% | 103% |  | 112% | 112% | 97.2% | 101% | 85.3% | 86.1% | 108% | 91.4% | 103% | 78.8% |  | 
11 | O=C(NCc1ccccc1)C(Cl)Cl | 96.2% | 95.4% | 104% | 90.2% | 104% | 94.4% | 103% | 101% | 95.1% | 101% | 101% | 91.7% | 101% | 101% |  | 105% | 104% | 96.5% | 102% | 
12 | C#CCNC(=O)CC[C@]1(C)[C@H]2CC[C@@H]3[C@@H]([C@@](C)(O)CCC=C(C)C)CC[C@@]3(C)[C@]2(C)CC[C@H]1C(=C)C | 49.1% [100 µM] | 71.7% [100 µM] | 43.9% [100 µM] | 70.5% [100 µM] | 7.69% [100 µM] (active) | 67.1% [100 µM] | -34.4% [100 µM] (active) | -29% [100 µM] (active) | 12.8% [100 µM] | -7.33% [100 µM] (active) | 7.74% [100 µM] (active) | 55.6% [100 µM] | 66.6% [100 µM] | -62.6% [100 µM] (active) | -26.4% [100 µM] (active) | 35.6% [100 µM] | 53.6% [100 µM] | 1.83% [100 µM] (active) |  | 
13 | COc1ccc(C2NC(=O)C(C#N)c3c2sc2c(F)cccc32)cc1 (stereo not drawn) | 60% |  | 61.5% | 113% | 43.6% | 32.2% | 44% | 49.1% | 22.2% | 63.2% | 69.8% | 85.6% | 63.2% | 41.1% | 0.617% (active) |  | 27.3% | 40% | 71.4% | 36.8%
14 | N/C(=N\c1nc2ccccc2[nH]1)NC(=O)Cc1cccc2ccccc12 | 65.6% |  | 98.8% | 106% | 88.9% | 80.6% | 86% | 30.4% | 115% | 92.9% | 27.5% | 88.6% | 92.5% |  | 120% | 84.1% | 79.9% | 82.9% | 70.6% | 50.3%
15 | N#Cc1c(N2CCOCC2)nc(=S)[nH]c1-c1ccco1 | 37.1% |  | 77.6% |  | 64.2% | -1.37% (active) | 49.6% | 64.5% | 17.8% | 43% | 80.3% | 69% | 55% | 20.7% | 64.7% |  | 40.2% | 58.2% | 66.2% | 66%
16 | c1cc2ccc1CNCCN1CCNCc3ccc(cc3)Oc3ccc(cc3)CNCCN(CCNCc3ccc(cc3)O2)CCNCc2ccc(cc2)Oc2ccc(cc2)CNCC1 | -94.5% (active) |  | -80.5% (active) | 29.4% | 84.4% | 48% | -17.4% (active) | -45.4% (active) | -40.1% (active) | -49% (active) | -7.54% (active) | -55.1% (active) |  | -64.3% (active) | -94.6% (active) | -48.7% (active) | 103% | 47.5% | -77.6% (active) | 85.3%
